Source: PubChem BioAssay (National Center for Advancing Translational Sciences (NCATS))
Many of the other results were omitted from the sample, so hits are more common in it than they were.
Pf Dd2 growth – inhibitors of Plasmodium falciparum Dd2 growth | P. falciparum Dd2 growth, SYBR Green, 72 h | Potency, µM (titrated, usually from 28.9 µM), for inactives: at the top dose activity, negative = inhibition, hits mostly inhibitors | 120,000 tested, 4.3% active | AID 1347417; active = well fitted inhibition curve with a large enough effect;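 also: plate controls were DMSO vehicle for no effect and reference drug for full effect; nearly all actives have a fitted effect of over 65% in size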
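Infected erythrocytes (Dd2, 0.3% parasitemia, 2.5% hematocrit final) are added to compound in RPMI-1640/Albumax II medium, grown 72 h at 37C in low oxygen, then lysed with saponin/Triton-X containing SYBR Green and read by fluorescence.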
Numbers without * were called inactive; i = inactive; [ ] = another dose, or the depositor's remark. Potency is read from the fitted curve at half-maximal effect.

SMILES	Pf Dd2 growth
COc1ccc(-c2nc3c(c(=O)[nH]2)CCN(C(=O)c2ccccc2)C3)cc1	i
Cc1cccc(OCCCn2c(CCNC(=O)C3CCCCC3)nc3ccccc32)c1	14µM*
CS(=O)(=O)N1CCCN(C(=O)C2CCCCC2)c2ccccc21	33%
COCCn1c(=O)c2c(n1Cc1ccccc1)CN(Cc1cccnc1OC)CC2	-16%[44.1 µM]
CC(=O)N1CCCN(C(=O)[C@@H]2Cc3cn(C)c4cccc(c34)[C@H](CC(C)C)N2)CC1	-6%[44.1 µM]
COc1ccc(NC(=O)N(C)Cc2cccc(C(F)(F)F)c2)cc1	-12%[44.1 µM]
COCCOc1ccc2c(n1)CCN(C(=O)c1ccccc1OC)C2	-12%
COCCN1C(=O)c2ccccc2C(C(=O)NCCCc2ccccc2)C12CCCC2 (centres undefined)	11µM*
CCOc1ccc(C(=O)N2CCN(c3cc(-c4ccc(F)cc4)[nH]n3)CC2)cc1OCC	i
CCC(C)NC(=O)c1cnn(-c2ccc(Cl)cc2)c1C1CCN(C(=O)OC(C)(C)C)CC1 (centres undefined)	11µM*
CCc1ccc(-c2cn3c(n2)sc2cc(C(=O)NCCC4=CCCCC4)ccc23)cc1	i
Cc1ccc(C)c(NC(=O)CN(CCc2ccccc2)S(=O)(=O)c2ccccc2)c1	7%
CCc1cccc(C)c1NC(=O)Nc1csc2c1CCCC2	42%[5.79 µM]
COCCC1(C(=O)O)CCCN(CCCn2ccnc2C)C1 (centres undefined)	4%
CC(C)NC[C@H]1O[C@H](Cc2cc(CN(C)Cc3ccccc3)on2)CC[C@@H]1O	11µM*
CC(C)CCN(C)Cc1ccc(-c2ccccc2)cc1	8.9µM*
CC(=O)c1ccc(NC(=O)O[C@@H]2CO[C@H]3[C@@H]2OC[C@@H]3NC(=O)Nc2ccc(Oc3ccccc3)cc2)cc1	i
COc1ccc(NC(=O)Cn2cc(S(=O)(=O)c3ccccc3)c(=O)c3cc4c(cc32)OCO4)cc1	-16%
O=C1NCCCCCCN(C(=O)COc2ccccc2)[C@H]2CCCC[C@@H]12	-25%
Cc1cccc(C(=O)N2CCCCCNC(=O)[C@@H]3CCC[C@@H]32)c1	-17%
c1cn(CCN2CCCC2)c(-c2cc3n(n2)CCNC3)n1	-2%
CCOC(=O)c1cnc2c(C)c(Cl)ccc2c1Nc1ccc(C)cc1C	-23%
Cc1cn2nc(-c3nc(C4CCCN(C(=O)c5ccc(C)s5)C4)no3)cc2c(=O)[nH]1 (centres undefined)	-12%
CNCCN1C(=O)CC[C@H]2CN(C(=O)CCc3ccsc3)CC[C@H]21	-24%
O=C1NCN(Cc2ccc(Cl)cc2)C12CCN(Cc1ccc(C(F)(F)F)cc1)CC2	-11%
SMILES	Pf Dd2 growth
O=C(c1ccccc1)c1ccc2nc(N3CCN(c4ccc(F)cc4)CC3)c3nncn3c2c1	11µM*
Cc1cc(CN(C)c2cc(C3CC(N)C3)nc(N)n2)no1 (centres undefined)	-5%
COc1ccc(-c2noc(-c3ncn4c3COC(c3ccc(F)cc3)C4)n2)cc1OC (centres undefined)	8.9µM*
O=C(CCc1c[nH]c2ccccc12)N1CCC(c2noc(C3CC3)n2)C1 (centres undefined)	i[5.79 µM]
Cc1cc2cc(C(=O)N3CCC4(CC3)C(=O)N(C)c3ccccc34)ccc2o1	-22%
O=C(c1ccc(F)cc1F)N1CCN(c2cc(-c3cccs3)[nH]n2)CC1	i
CCCNC(=O)C(NC(=O)c1ccccc1C)C1CCN(C(=O)C2CCCC2)CC1 (centres undefined)	-17%
Cc1ccc(CNC(=O)c2nnn3cc(-c4ccc(F)cc4)[nH]c(=O)c23)cc1	-4%
COC(=O)N1CCC2(C1)C(=NC1CCCC1)NC(=O)N2c1cccnc1 (centres undefined)	-8%
Cc1ccsc1CN1CCCCCNC(=O)CC1c1ccccc1 (centres undefined)	7.1µM*
O=C(Cn1ccn2nc(-c3ccccc3)c(CO)c2c1=O)N1CCC(Cc2ccccc2)CC1	-17%
CCN(CC)S(=O)(=O)c1ccc(C(=O)NCCSc2c(-c3ccccc3)[nH]c3ccccc23)cc1	11µM*
CCOc1ccc(-c2cccc(NS(=O)(=O)c3ccc(F)cc3F)c2)nn1	59%[0.594 µM]
Cn1nccc1C(O)c1cc2n(n1)CCN(CC(=O)NCc1ccco1)C2 (centres undefined)	-11%
CCOc1cc(-c2noc(-c3nnn4c3COC(c3ccc(C)cc3C)C4)n2)ccc1OC (centres undefined)	i
NC(=O)[C@@H](Cc1ccccc1)NC(=O)C1=C[C@@H](NC(=O)c2ccco2)[C@@H](O)[C@H](O)C1	-14%[44.1 µM]
O=S(=O)(c1ccccc1)N1CCC(c2noc(C3CC3)n2)C1 (centres undefined)	11%[5.79 µM]
CCn1c(C2CCCN(C(=O)Nc3ccc4c(c3)OCCO4)C2)nn(C)c1=O (centres undefined)	-21%
FC(F)Oc1ccccc1CN1CCCC12CCN(c1ncccn1)CC2	i
O=C(c1nnc(CNCCN2CCCC2)n1-c1ccccc1)N1CCC[C@@H]1C(c1ccccc1)c1ccccc1	-32%
COc1ccc(Cl)cc1-c1ccc2c(c1)C(=O)N1CC[C@H](NC(=O)c3cccs3)[C@H]1C(=O)N2	7.9µM*
COC(=O)CNC(=O)c1nc(-c2ccc(Cl)cc2)c2ccccn12	-5%[44.1 µM]
COc1ccc(N2CC(C(=O)N3CCC(C(=O)NCc4ccc(C(F)(F)F)cc4)C3)NC2=O)cc1 (centres undefined)	-4%
Cc1ccc(-c2nc3c(c(SCC(=O)N(C)c4ccccc4)n2)Cc2c(CO)cnc(C)c2O3)cc1	5.6µM*
COc1ccc(F)cc1-c1cccc(COc2ccc3c(cnn3CC[S+](C)(=O)[O-])c2)c1	-29%
SMILES	Pf Dd2 growth
CCC1CN(C(=O)N2CCC(C(=O)NCCc3ccc(C)cc3)CC2)c2ccccc2O1 (centres undefined)	i
O=C(c1ccoc1)N1CCCN(Cc2cn(-c3ccccc3)nn2)CC1	-11%
CCN(CC)C(=O)C[C@@H]1CCNC[C@@H]1Cc1cc(C(=O)OC)on1	30%[44.1 µM]
CCCCNC(=O)C1CCc2sc(C(=O)N3CCOCC3)cc2C1 (centres undefined)	-2%
CN(C(=O)CSc1nc2ccc(NC(=O)c3ccccc3F)cc2s1)c1ccccc1	-24%
Cc1ccc2c(C(=O)N3CCN(C4CCCCC4)CC3)cc(NC(=O)C(C)C)cc2n1	0%
COCCNC(=O)NCCc1noc(C)n1	82%
O=C1Nc2ccccc2OCC12CCN(Cc1cccc3ccccc13)CC2	i
CCCCCn1c(=O)[nH]c2cc(C(=O)N3CCN(c4ccccc4F)CC3)ccc2c1=O	-13%
CCOc1ccc2nc(N3CCC(C(=O)Nc4ccc(Br)cc4F)CC3)sc2c1	-27%
O=C1CCN(C2CCCC2)CCCC(c2nc(-c3cccnc3)no2)CCN1 (centres undefined)	0.71µM*
CCN(C(=O)Cn1c(=O)n(Cc2ccc3c(c2)OCO3)c(=O)c2ccc(C(=O)NC3CCCCC3)cc21)c1cccc(C)c1	1.3µM*
O=C(Nc1ccc(Cl)cc1)C1=NO[C@@H]2CN(c3ccccc3)C[C@H]12	1%[44.1 µM]
CCCOc1ccccc1C1C(C(=O)Nc2ccccc2)=C(C)Nc2nnnn21 (centres undefined)	83%
CNC(=O)C1CN(c2ccc(OC)cc2)C(=O)N1 (centres undefined)	-7%[44.1 µM]
